Source: PubChem (several laboratories)
CSC inhib: blocks cancer stem cells. cancer stem cell-like cells viability, luminescence. inhibition, % at 7.5 µM. 300,000 tested, 1.1% active. AID 2717; in the data active means inhibition above about 75%; tested in HMLE shEcad cells
Calb FLC: affects C. albicans growth with fluconazole; C. albicans CaCi-2 (fluconazole-resistant clinical isolate) + fluconazole, Alamar Blue growth, 48 h; growth inhibition, % (no concentration beside the values); 300,000 tested, 0.57% active; AID 1979;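 active means growth inhibition above about 58% in most replicates, limit read from the data, passing the limit was not always enough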;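 further: all wells also contain fluconazole at 8 µg/ml as a sub-toxic cotreatment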
MPTP inh: permeability transition pore inhibition; isolated mouse mitochondria, Ca2+ swelling absorbance, 30 min; inhibition, % at 10 µM; 360,000 tested, 1.4% active; AID 602449;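 active means inhibition of 50% or more, scaled per plate between neutral and stimulator controls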
Beta apoptosis: blocks beta cell apoptosis; 300,000 tested, 0.8% active; INS-1E cytokine-induced death, ATP luminescence, 48 h; percent of positive-control rescue, neutral wells zero; AID 435005; protection from apoptosis, % (no concentration beside the values);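 active means Every replicate reaches about 75%, or at least half do and their mean reaches it too, limit read from the data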;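 further: higher means more ATP so stronger rescue from cytokine killing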
Mdm2-MdmX inh: inhibitors of human Mdm2/MdmX interaction | O15151+Q00987 | inhibition, % at 8 µM | AID 485346 | SaOS-2 split-luciferase Mdm2/MdmX complementation, luminescence | 330,000 tested, 3% active;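 active means inhibition of at least 50% at 8 µM in the primary screen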
Mdm2 MdmX conf: confirmation of human Mdm2/MdmX interaction inhibitors; shares compounds with Mdm2-MdmX inh; Mdm2-MdmX binding, luminescent assay; inhibition, % at 8 µM; 10,000 tested, 55% active; in the data active means inhibition above about 40%
Full FLuc ctr: full-length luciferase inhibition in Mdm2/MdmX counter-screen | SaOS-2 full-length luciferase counterscreen, luminescence | 6,200 tested, 77% active | shares compounds with Mdm2-MdmX inh | AID 504607 | inhibition, % at 8 µM;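 active means mean inhibition at 8 µM reaching about 37%, which flags the compound as non-specific, limit read from the data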;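 further: p53-null SaOS-2 cells with luciferase driven by a doxycycline-inducible promoter; compound on cells about two nights before reading with doxycycline added after day one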
Of the large screens only hits and unclear results are named; the others gave an inactive call (follow-up assays come after a bar, where shown). An excerpt weighted towards active compounds, which were near 4.8% of everything screened.

Cc1cc(N2CCN(Cc3cn(C)nc3-c3cccc(Cl)c3)CC2)cc(C)n1	Mdm2-MdmX inh 61.3 | Mdm2 MdmX conf 62.5 | Full FLuc ctr 42.7
COc1ccc(S(=O)(=O)N2CCOCC2)cc1NC(=O)CCc1cc(OC)c(OC)c(OC)c1	none (no result: Calb FLC)
Cc1ccc(S(=O)(=O)NCC2CCCO2)cc1 (configuration not stated)	none
Cc1ccc(Nc2nc(N)nc(CSc3nnc(-c4ccncc4)o3)n2)cc1	Mdm2-MdmX inh 67.2 (no result: Calb FLC) | Mdm2 MdmX conf inactive
COc1ccc(C(=O)Nc2nc3c(s2)CCCC3)cc1S(=O)(=O)N1CCCc2ccccc21	Mdm2-MdmX inh 91 (no result: CSC inhib) | Mdm2 MdmX conf 90 | Full FLuc ctr inactive
O=C(c1c(F)cccc1F)N1CCN(CCOc2ccccc2)CC1	none
O=c1c2cc(Br)ccc2nc(-c2cccc(C(F)(F)F)c2)n1O	Calb FLC 90.3, Mdm2-MdmX inh 55.5 | Mdm2 MdmX conf 42.1 | Full FLuc ctr inactive
CC(=O)c1ccc(NC(=S)NC(=O)Cc2ccc(Cl)cc2)cc1	none (no result: Beta apoptosis)
CCCOc1cccc(-c2cc(C(=O)N/N=C/c3ccccn3)c3ccccc3n2)c1	none
CCCOc1ccc(F)cc1-c1cc(C(=O)NCCOC)[nH]n1	none (no result: CSC inhib, Calb FLC, Beta apoptosis, Mdm2-MdmX inh)
O=C(CCCc1ccccc1)c1ccc2c(c1)OCCO2	Mdm2-MdmX inh 90 | Mdm2 MdmX conf 88 | Full FLuc ctr 57
COc1ccc(Cn2cc(CN3CC(N4CCN(C)CC4)CS3(=O)=O)nn2)cc1 (configuration not stated)	none (no result: CSC inhib, Calb FLC, Beta apoptosis, Mdm2-MdmX inh)
CC(C)COC(=O)N1CCCCC1c1cc(C(=O)Nc2ccccc2)no1 (configuration not stated)	none (no result: CSC inhib, Calb FLC, Beta apoptosis, Mdm2-MdmX inh)
COc1cc(/C=N/Nc2ccccc2)ccc1O	none
O=c1oc2ccc3ccccc3c2cc1-c1nc2ccccc2o1	none
COc1ccc(NC(=O)/C(Cl)=C(/Cl)S(=O)Cc2ccc(Cl)cc2)cn1 (configuration not stated)	Mdm2-MdmX inh 97.1 (no result: CSC inhib, Calb FLC, Beta apoptosis) | Mdm2 MdmX conf 100.0 | Full FLuc ctr inactive
CCCn1c(=N)n(CC(O)COc2ccc(C)cc2)c2ccccc21 (configuration not stated)	none
CC(C)NC(=O)C1(C)CSCC(=O)N1CC(F)(F)F (configuration not stated)	none (no result: CSC inhib, Calb FLC, Beta apoptosis, Mdm2-MdmX inh)
CS(=O)(=O)c1nc([N+](=O)[O-])nn1CCCc1ccccc1	Mdm2-MdmX inh 55 | Mdm2 MdmX conf inactive
N#CCCNC(=O)Cn1c(COc2ccc(Cl)cc2)nc2ccccc21	none
CC(=O)Nc1ccc(NC(=O)CN(c2ccc(C34CC5CC(CC(C5)C3)C4)cc2)S(C)(=O)=O)cc1	Mdm2-MdmX inh 56.2 | Mdm2 MdmX conf inactive
Cc1cccc(S(=O)(=O)NC(=O)C2(C)CCN2C(=O)Cc2ccc(Cl)cc2Cl)c1 (configuration not stated)	none (no result: CSC inhib, Calb FLC, Beta apoptosis, Mdm2-MdmX inh)
CCN(CC)S(=O)(=O)c1ccc(OCC(=O)NC(=O)c2ccccc2OC)c([N+](=O)[O-])c1	none
CCC(C)(C)C1CCC2(CC1)NC(=O)N(CC(=O)N1CCN(S(=O)(=O)c3cc(C)ccc3C)CC1)C2=O (configuration not stated)	Mdm2-MdmX inh 81.7 | Mdm2 MdmX conf inactive | Full FLuc ctr 88.6
O=S(=O)(c1ccccc1)c1nnn2c1nc(NC1CCN(Cc3ccccc3)CC1)c1cc(Cl)ccc12	Mdm2-MdmX inh 100 | Mdm2 MdmX conf inactive | Full FLuc ctr 52
Cc1cccc(NC(=O)c2cc(-c3ccc(C)s3)nc3ccccc23)n1	Mdm2-MdmX inh 73.4 | Mdm2 MdmX conf 59.0 | Full FLuc ctr 83.3
CCOc1ccccc1Nc1nnc(SC(C)C(=O)Nc2nc(-c3ccccc3)cs2)s1 (configuration not stated)	Mdm2-MdmX inh 86.0 | Mdm2 MdmX conf 78.7 | Full FLuc ctr inactive
COC(=O)c1cn(C(=O)c2ccc3c(c2)OCO3)c2ccccc12	none (no result: CSC inhib, Calb FLC, Beta apoptosis, Mdm2-MdmX inh)
CCOC(=O)C1=C(CC)Nc2ccccc2N/C1=N\S(=O)(=O)c1ccc2ccccc2c1	none
COc1ccc(CC(=O)Nc2cccc(S(=O)(=O)N3CCOCC3)c2)cc1OC	none (no result: CSC inhib, Calb FLC)
CCN(CC(=O)Nc1ccc(C#N)cc1)CC(=O)Nc1ccc2c(c1)OCCO2	none (no result: CSC inhib, Calb FLC, Beta apoptosis, Mdm2-MdmX inh)
Cc1ccccc1-c1nc(CN2CCC(C(=O)NCCCN3CCCC(C)C3)CC2)c(C)o1 (configuration not stated)	Mdm2-MdmX inh 95.7 | Mdm2 MdmX conf 69.8 | Full FLuc ctr 43.5
Cc1ccc(-c2ccc(/C=N\NC(=O)c3cc4c(ccc5ccccc54)o3)o2)cc1[N+](=O)[O-]	Mdm2-MdmX inh 94.0 | Mdm2 MdmX conf inactive
COc1cc(OC)cc(-c2c(Sc3ccccc3)c3cc(-c4ccc5c(c4)OCCO5)ccc3n2C)c1	none (no result: CSC inhib, Calb FLC, Beta apoptosis, Mdm2-MdmX inh)
Cc1nn(-c2ccccc2)c(Cl)c1C1C(C#N)=C(N)Oc2n[nH]c(C)c21 (configuration not stated)	Mdm2-MdmX inh 53 | Mdm2 MdmX conf inactive
O=c1oc(-c2ccccc2F)nc2scc(-c3ccccc3)c12	Mdm2-MdmX inh 53.1 | Mdm2 MdmX conf 49.7 | Full FLuc ctr 171.2
CCc1ccc(-c2cn(-c3nc(C)cc(C)n3)c(=N)o2)cc1	Mdm2-MdmX inh 53 | Mdm2 MdmX conf 52 | Full FLuc ctr 68
O=C(N/N=C/c1ccc(O)cc1)c1[nH]c2ccc(Br)cc2c1-c1ccccc1	Mdm2-MdmX inh 66.8 | Mdm2 MdmX conf 56.4 | Full FLuc ctr 91.7
Cc1cc(=O)oc2cc(NC(=O)COc3cccc(C(F)(F)F)c3)ccc12	Mdm2-MdmX inh 69.2 (no result: Calb FLC) | Mdm2 MdmX conf inactive
Cc1cccc(N/N=C(\C#N)S(=O)(=O)C(C)(C)C)c1	none (no result: Mdm2-MdmX inh)
COc1ccc(C2CC(c3cccc(F)c3)=NN2c2ccc(S(N)(=O)=O)cc2)cc1 (configuration not stated)	Mdm2-MdmX inh 81 (no result: CSC inhib, Calb FLC, Beta apoptosis) | Mdm2 MdmX conf inactive
Cc1ccc(C)c(N=Nc2ccc(O)c3ncccc23)c1	CSC inhib 103.4, Calb FLC 107.9, Beta apoptosis 88.0, Mdm2-MdmX inh 97.0 | Mdm2 MdmX conf 96.3 | Full FLuc ctr 50.6
CN(C)/N=C/C=C1\CCC/C(=C\c2ccc(F)c(F)c2)C1=O	CSC inhib 85, Mdm2-MdmX inh 77 | Mdm2 MdmX conf inactive | Full FLuc ctr 44
Fc1cc(Cl)cc2ccc(-c3ccccc3)nc12	none (no result: CSC inhib, Calb FLC, Beta apoptosis, Mdm2-MdmX inh)
COc1ccc([C@H]2CC(=O)C=C(c3ccc(OC)cc3OC)C2)cc1	Mdm2-MdmX inh 51.1 (no result: Calb FLC) | Mdm2 MdmX conf inactive | Full FLuc ctr 98.3
O=C(CN1C(=O)NC2(CCCCCC2)C1=O)Nc1ccc(Br)cc1Br	none (no result: CSC inhib, Calb FLC)
CC(NC(=O)c1cc2ccccc2oc1=O)c1ccccc1 (configuration not stated)	none
